# From PubChem BioAssay AID2685 (National Center for Advancing Translational Sciences (NCATS), 2010)
# In all, about 320,000 compounds went through this assay and about 2,100 (0.66%) were called active. Not shown: some 53% with an inconclusive outcome. Calls come from the whole dose curve; as a rule, active = well fitted inhibition curve with a large enough effect in the signal ratio, with a control signal flat (not every such curve was filed as active); inconclusive = small, poorly fitted or top-dose-only effect, or effect the other way, or a change in a side signal; inactive = flat fitted curve, though single readings scatter; the % refers to the signal ratio. For the sample, actives were picked, then their nearest neighbours and some compounds at random.
# Experiment: qHTS Assay for Lipid Storage Modulators in Drosophila S3 Cells;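 for cell number change: cells counted by Cell Tracker Red CMTPX staining in the red channel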; for lipid storage change, negative = inhibition: % is set by controls: 0 for no effect and ±100 for the full control effect
# Conditions: BODIPY lipid droplet fluorescence, 18-24 h, cells fed with added oleic acid; cell number change: measured here: cell count max response; series mostly up to 46.1 µM
# Summary of the method: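 Drosophila S3 cells loaded with oleic acid (400 uM, as added) and compounds at several concentrations; lipid droplets imaged by 488-nm laser-scanning cytometry, 500–530 nm intensity and object ratio to cell channel. Percent activity normalized to 20 uM Triacsin C.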
# Potency is the fitted concentration of half-maximal effect.
Compound,Potency,cell number change [%],"lipid storage change, negative = inhibition"
O=C(CSC1=NCCS1)N1CCCCCC1,4.61 µM (active),0.498,
Cc1cc(=O)n2[nH]nnc2n1,inactive,-0.264,
CN1CCN(C(=O)CCCN2C(=O)/C(=C/c3ccccc3)SC2=S)CC1,8.2 µM (active),3.91,
CSCc1ccc(C(=O)NC2CC(C)(C)Cc3c2cnn3-c2ccc(F)cc2)o1 (stereo not given),25.9 µM (active),-25.2,
CCOC(=O)c1oc2ccccc2c1COC(=O)CNC(=O)c1ccccc1,inactive,-8.09,
Cc1ccc(C(=O)CSc2nnc(-c3ccccc3)n2-c2ccccc2)o1,inactive,6.85,
Cc1cc(=O)n2nc(N3CCC(C(=O)NCCc4ccccc4)CC3)sc2n1,inactive,7.93,
Cc1cccc(/C=C2\Sc3ccc(C(=O)N4CCC(C)CC4)cc3N(C)C2=O)c1,inactive,,
CCCOc1ccc(N2C(=O)CC(N3CCN(c4ccc([N+](=O)[O-])cc4)CC3)C2=O)cc1 (stereo not given),2.31 µM (active),5.5,
COc1ccc(C(C)NC(=O)c2ccc([N+](=O)[O-])cc2)cc1OC (stereo not given),inactive,5.72,
CCOC(=O)C1CCCN(C(=O)c2cc3ncc(Br)cn3n2)C1 (stereo not given),inactive,5.95,
COCCCN(C(=O)c1ccccc1F)c1nc(-c2ccc(OC)cc2)cs1,inactive,7.94,
CNC(=O)c1ccc(OC2CSC2)cc1,16.4 µM (active),-3.88,
O=C(Nc1cccc(F)c1)c1ccccc1,inactive,-17.1,
O=C(CCN1C(=O)COc2ccccc21)N1CCN(c2ccccc2)CC1,inactive,0.131,
NC(=O)CSc1nc(N)c2c3c(sc2n1)CCCCC3,inactive,-16.5,
CC(=O)N1N=C(c2cccc(NS(=O)(=O)c3ccc(C)cc3)c2)CC1c1ccco1 (stereo not given),inactive,-6.11,
CC(=O)/C=C\c1ccccc1OC(=O)c1cc2ccccc2oc1=O,inactive,-9.71,
O=C(CC1C(=O)NCCN1Cc1ccccc1)NC1CCCCCC1 (stereo not given),inactive,13.2,
CCCC1(C(=O)OC)NC(c2ccco2)C2C(=O)N(c3ccc(C)cc3)C(=O)C21 (stereo not given),inactive,3.89,
Cc1ccc(C2(C)NC(=O)N(CC(=O)Nc3ccc4c(c3)CCC4)C2=O)cc1 (stereo not given),inactive,-12.5,
CCN(C(=O)CN1CCN(c2ccccc2)CC1)c1c(N)n(Cc2ccccc2)c(=O)[nH]c1=O,13 µM (active),-21.7,
O=C(Nc1ccc(NC(=O)c2ccc(Cl)cc2Cl)cc1)c1ccc2c(c1)OCO2,16.4 µM (active),-0.901,

Compound,Potency,cell number change [%],"lipid storage change, negative = inhibition"
Cc1nc(S(=O)(=O)N2CCN(C3c4ccccc4-c4ccccc43)CC2)cn1C,inactive,19.2,
COC(=O)c1ccc2c(c1)C(C)(C)C(/C=C/c1ccc(O)cc1)=[N+]2C,5.17 µM (active),1,
CCOCCCNc1nc2c(C)cccn2c(=O)c1/C=C1\SC(=S)N(C(C)CC)C1=O (stereo not given),0.461 µM (active),29.9,
COc1ccccc1NC(=O)CC(NC1CCCCC1)C(=O)O (stereo not given),inactive,3.03,
O=C(Nc1cccc(-n2cnnn2)c1)c1cccs1,inactive,-3.63,
Cc1cc(C)c(S(=O)(=O)N2CCN(C(=O)c3c(C)noc3C)CC2)c(C)c1,inactive,-0.389,
COc1ccccc1NC(=O)C(=O)c1cn(CC(=O)N2CCCC2)c2ccccc12,inactive,8.26,
CCOc1cc(-c2ccc3c(c2)OCO3)cc(=O)c2c(C)oc(C)c12,inactive,-26.2,
COCCCNC(=O)COc1cc2c(c3oc(=O)c(C)c(C)c13)CCC(C)(C)O2,inactive,14.5,
CCCCn1c(SCC(=O)NCc2ccco2)nc2c1c(=O)n(C)c(=O)n2C,inactive,-2.87,
Cc1ccc(S(=O)(=O)CCSc2nc(C)cc(C(F)(F)F)c2C#N)cc1,16.4 µM (active),-21.5,
Cc1cc(C)cc(OCC(=O)OCC(=O)NC2CCCCCCC2)c1,inactive,-3.74,
COc1ccc(OC2C(=O)N(Cc3ccc(F)cc3)C2c2ccc(OC)c(OC)c2)cc1 (stereo not given),inactive,,
Cc1cc(NC(=O)c2ccc(S(=O)(=O)N(C)CC3CCCO3)cc2)no1 (stereo not given),inactive,,
Cc1cc(C)n(-c2ccc(C(=O)NCc3ccc4c(c3)OCO4)cc2)n1,inactive,-26,
CC(=O)c1sc(NC(=O)c2cc(=O)c3ccccc3o2)nc1C,inactive,-11.4,
Cc1ccc(/C=N/NC(=O)c2nnn(-c3nonc3N)c2-c2ccccc2)o1,inactive,4.2,
Cc1sc2nc(CN3CCOCC3)[nH]c(=O)c2c1-c1ccccc1,inactive,-18.1,
O=C(OCc1cc(Cl)ccc1OC(F)F)c1cc(S(=O)(=O)O)ccc1O,1.64 µM (active),-6.52,
Nc1c(C(=O)O)sc2nc(-c3ccccc3)cc(-c3ccc(Cl)cc3)c12,inactive,-6.59,
COc1ccc(C)cc1NC(=O)C(=O)NCc1ccncc1,inactive,1.5,
Cc1ccccc1CCN(C(=O)CN1C(=O)c2ccccc2S1(=O)=O)C(C(=O)NCC1CCCO1)c1ccncc1 (stereo not given),inactive,-7.43,
CCC1Oc2ccccc2N(CC(=O)NC2CCCCC2)C1=O (stereo not given),inactive,2.82,

Compound,Potency,cell number change [%],"lipid storage change, negative = inhibition"
O=C(Nc1ccccc1)c1ccc(CN2CCc3ccccc3C2)cc1,inactive,7.26,
CCS(=O)(=O)Nc1cccc(-c2ccc3nnc(C)n3n2)c1,inactive,-5.54,
COC(=O)c1sccc1NS(=O)(=O)c1ccccc1[N+](=O)[O-],inactive,-10.5,
Cc1ccc(C(=O)O)cc1S(=O)(=O)N1CCC(C(=O)O)CC1,inactive,-0.135,
CN(C(=O)c1ccc(NC(=O)C2CC=CCC2C(=O)O)cc1)c1ccccc1 (stereo not given),inactive,2.31,
CS/C(=N/S(=O)(=O)c1ccc(C)cc1)c1ccccc1,inactive,-26.1,
CCOC(=O)CSc1ccc(S(=O)(=O)N(C)C2CCCCC2)cc1[N+](=O)[O-],25.9 µM (active),-12.4,
O=c1c(Cc2c(F)cccc2Cl)c(O)ccn1C1CC1,inactive,4.74,
CCCCN(C(=O)c1ccccc1F)c1c(N)n(CCC)c(=O)[nH]c1=O,inactive,28.6,
Cc1cccc(NCc2ccc(Br)cc2)n1,inactive,-13.5,
CCCS(=O)(=O)c1nc(S(=O)(=O)c2ccc(C)cc2)c(N2CCC3(CC2)OCCO3)s1,inactive,-26.8,
CCC(=O)NC(=S)Nc1ccc(NC(=O)c2ccc(Br)o2)cc1,,-10.2,-15.2% [at 9.22 µM] (inactive)
O=C(CCCOc1ccc(Cl)cc1Cl)NCCc1nnc2ccccn12,inactive,33.2,
CCC(=O)Nc1ccc2oc(-c3cccnc3)nc2c1,inactive,17.6,
CCN(CC)N=Nc1ccc(S(N)(=O)=O)cc1,inactive,-10.8,
CCOc1ccc(NC(=O)CN(C)C(=O)c2ccc(COc3ccccc3)o2)cc1OCC,inactive,24.1,
N#CN=C1CCCCCN1CC(N)=O,0.731 µM (active),-10.9,
COC(=O)c1ccc(NS(=O)(=O)c2c(C)[nH]c(C)c2C(=O)N2CCCC2)cc1,inactive,-16.1,
CCC(C(=O)NC1CCCCC1)n1c2ccccc2c2nc(=O)cc(C)n21 (stereo not given),inactive,1.33,
Cc1ccc(F)c(NC=C2C(=O)OC(C)(C)OC2=O)c1,inactive,-13.4,
CC(Sc1ccc2ccccc2c1)C(=O)NC(N)=O (stereo not given),inactive,22.5,
COc1ccc(S(=O)(=O)Nc2ccc(NC(C)=O)cc2)cc1,inactive,29.3,
COc1cccc(/C=C/C(=O)OCC(=O)c2c[nH]c3ccccc23)c1,9.2 µM (active),-14.3,

Compound,Potency,cell number change [%],"lipid storage change, negative = inhibition"
CN(c1ccccc1)c1ccc(/C=C(\C#N)c2nnc3n2CCCCC3)cc1[N+](=O)[O-],inactive,0.8,
O=C(N/N=C/c1ccc(-c2cccc(C(F)(F)F)c2)o1)c1cccc(F)c1,inactive,,
O=C(C1CC1)N1CCN(c2ccc(O)cc2)CC1,inactive,22.2,
O=C(NCc1ccccc1)C(c1ccccc1)N(C(=O)c1csnn1)C1CC1 (stereo not given),inactive,0.427,
Brc1ccccc1OCCCN1CCCCCC1,inactive,5.41,
COC(=O)c1ccc(C2C(C(=O)OCC(C)C)=C(C)N=C3SCCC(=O)N32)cc1 (stereo not given),inactive,-2.78,
CC(=O)Nc1ccc(S(=O)(=O)NC2CC2)cc1,inactive,-7.3,
Nc1nc(C2CCCN2S(=O)(=O)c2ccc(Cl)cc2)cs1 (stereo not given),inactive,-2,
COc1ccc(-c2ccc(CCC(=O)O)n2-c2ccccc2O)cc1,inactive,6.08,
CCOC(=O)N1CCN(C2=C(NS(=O)(=O)c3ccc(NC(C)=O)cc3)C(=O)c3ccccc3C2=O)CC1,18.4 µM (active),-22.6,
CCOC(=O)C(=NC(C)CC)NNc1cccc(C(F)(F)F)c1 (stereo not given),inactive,0.302,
COC(=O)c1ccccc1NC(=O)N1CCN(c2ccccc2F)CC1,inactive,25.6,
O=C(c1ccc(F)cc1)N1CCN(S(=O)(=O)c2ccc(Br)cc2)CC1,inactive,,
C=CCN(C(=O)c1csnn1)C(C(=O)NC1CCCCC1)c1ccc(F)cc1 (stereo not given),inactive,11.7,
CCN(CC)c1ccc(/C=C2\CCC(/C=C(\C#N)C(=O)Nc3ccccc3F)=C2N2CCOCC2)cc1,0.58 µM (active),1.95,
COc1ccc(/C=C/C(=O)OCC(=O)c2c[nH]c3ccccc23)cc1,inactive,4.45,
O=C(NCCCN1CCOCC1)c1ccccc1,20.6 µM (active),-23.2,
O=C(CCCCCn1c(=S)[nH]c2ccc(N3CCOCC3)cc2c1=O)NCCc1ccccc1,inactive,-6.4,
CCOc1cc(CNCCCN2CCOCC2)ccc1OCC(=O)Nc1cccc2ccccc12,inactive,9,
CCC(=O)Nc1ccc(NC(=O)c2ccco2)c(OC)c1,inactive,16,
COc1ccc(NC(=O)N2CCN(c3nc4ccccc4n3C(C)C)CC2)cc1,14.6 µM (active),-28.6,
